A selection: hits, their analogues and other compounds. The true share with any hit is near 2.4%.
D2 ag-1: Beta-Arrestin HTS for Positive Allosteric Modulators of the Human D2 Dopamine Receptor: Agonists | D(2) dopamine receptor (Homo sapiens), P14416 | DiscoveRx PathHunter D2 beta-arrestin, luminescence, 90 min; 100% = 57 uM dopamine signal | activation, % (concentration not given with the values) | 360,000 compounds, 0.084% hits | AID 624465, 2012; in the data active = activation above about 40%; inconclusive = between about 15% and that limit
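Agonist mode: compounds alone added to overnight-plated D2 PathHunter cells for 90 min at 37 C, with 57 uM final dopamine (EC100) defining full response. Beta-arrestin recruitment detected by chemiluminescent reagent, read after 1 h at ambient temperature.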
D2 antagonist: HTS Assay for Allosteric Antagonists of the Human D2 Dopamine Receptor: Primary Screen for Antagonists | D(2) dopamine receptor (Homo sapiens), P14416 | HEK293 TREx D2 cells, calcium flux, dopamine EC80 | inhibition, % at 10 µM | 340,000 compounds, 2% hits | AID 485344, 2010; in the data active = inhibition above about 30%; inactive = below that, where a call was filed; also: 0% is about no effect
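Overnight-induced (tetracycline, 30 C) HEK293 T-REx cells carrying force-coupled D2 receive a no-wash calcium dye, then compound, then EC80 dopamine at 180 s; signals are read kinetically throughout.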
D2 PAM-1: HTS Assay for Positive Allosteric Modulators of the Human D2 Dopamine Receptor: Primary Screen for Potentiators. 340,000 compounds, 0.34% hits. HEK293 T-REx D2, calcium flux, EC20 dopamine potentiation. potentiation, % at 10 µM. D(2) dopamine receptor (Homo sapiens), P14416;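 active = potentiation over 3 SD above the plate norm, cut at about 30% in these data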; also: 0% is about no effect
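Primary screen. Calcium kinetics in induced HEK293 T-REx D2 cells: compound pre-addition 180 s, EC20 dopamine, 180 s more.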
D2 ag-2: HTS Assay for Allosteric Agonists of the Human D2 Dopamine Receptor: Primary Screen for Agonists; D(2) dopamine receptor (Homo sapiens), P14416; HEK293 T-REx D2 cells, calcium flux agonist mode; activation, % at 2 µM; 340,000 compounds, 0.53% hits;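 active = activation over 3 SD above normal in the single-dose calcium agonist read, cut at about 30% in these data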; also: 0% is about no effect
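In this primary screen, compounds producing a positive calcium signal within 180 s of addition to tetracycline-induced, force-coupled HEK293 Trex D2 cells are flagged; cells are dye-loaded with a no-wash calcium kit beforehand.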
D2 PAM-2: Beta-Arrestin HTS for Positive Allosteric Modulators of the Human D2 Dopamine Receptor: Potentiators; 360,000 compounds, 0.23% hits; potentiation, % (test concentration not listed); D(2) dopamine receptor (Homo sapiens), P14416; DiscoveRx D2 beta-arrestin cells, luminescence, 90 min; 100% = 57 uM dopamine signal; in the data active = potentiation above about 50%; inconclusive = mostly about 30% to 49%
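PathHunter D2 cells, attached overnight at 37 deg C, received compound in DMSO plus dopamine at EC20 (50 nM final) for 90 min at 37 deg C. Beta-arrestin recruitment was read as luminescence after 1 h with detection reagent at ambient temperature.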
D3 ag: qHTS of D3 Dopamine Receptor Agonist: D3 Dopamine Receptor B-arrestin Agonist Confirmatory Assay; Potency, µM (doses to about 76.9 µM), without a hit: top-dose activation, most hits filed as activators; AID 720506, 2013; shares compounds with D2 ag-2; DiscoveRx D3 beta-arrestin cells, luminescence, 90 min; 2,300 compounds, 4% hits;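 also: potency is read from the fitted curve at half-maximal effect; 100% = dopamine control response; nearly all actives have a fitted effect of over 70% in size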
Target sequence (P35462 whole entry, looked up): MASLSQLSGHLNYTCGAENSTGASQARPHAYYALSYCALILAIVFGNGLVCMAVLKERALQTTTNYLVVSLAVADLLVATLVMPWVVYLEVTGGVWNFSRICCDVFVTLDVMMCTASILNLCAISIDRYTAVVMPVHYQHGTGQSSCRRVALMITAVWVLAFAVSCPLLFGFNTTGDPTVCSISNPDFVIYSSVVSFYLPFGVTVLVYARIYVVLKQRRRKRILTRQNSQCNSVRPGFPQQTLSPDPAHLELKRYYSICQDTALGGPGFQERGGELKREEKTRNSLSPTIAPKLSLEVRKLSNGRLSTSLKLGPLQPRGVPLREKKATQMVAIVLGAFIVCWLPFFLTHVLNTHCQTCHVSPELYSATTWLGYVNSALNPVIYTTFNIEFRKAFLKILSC
D2 ag-3: qHTS of D3 Dopamine Receptor Agonist: D2 Dopamine Receptor B-arrestin Agonist Counterscreen; Potency, µM (doses to about 76.9 µM), without a hit: at the top dose activation, usual class: activators; DiscoveRx PathHunter D2 beta-arrestin, luminescence, 90 min; response scale: percent relative to full dopamine signal; shares compounds with D2 ag-2; 2,300 compounds, 5.9% hits; also: potency is read from the fitted curve at half-maximal effect; % of control where 0% means no effect; nearly all actives have a fitted effect of over 70% in size
* hit, by the source's call; u = inconclusive; x = not tested or not shown. Unless noted, calls follow the shape of the dose curve; as a rule, active = well fitted activation curve with a large enough effect; inconclusive = small, poorly fitted or top-dose-only effect; inactive = flat fitted curve, though single readings scatter.

SMILES	D2 ag-1	D2 antagonist	D2 PAM-1	D2 ag-2	D2 PAM-2	D3 ag	D2 ag-3
CCOC(=O)C(NCCCCl)c1ccccc1 (stereo unspecified)	-1	22	-3	35*	-5	-6%	-4%
Cc1ccn2c(Nc3ccc4c(c3)OCCO4)c(-c3ccc(C)o3)nc2c1	x	x	5	-1	x	x	x
OCC[C@H]1C[C@@H](O)[C@H](O)[C@@]2(CCc3ccccc3O2)O1	-1	-4	2	0	-8	x	x
CCOc1cc(CN2CCN(C(=O)c3ccco3)CC2)ccc1OC	u	74*	-29	99*	63*	-3%	25µM*
Cc1[nH]c2ccc(C(=O)NCCCN3CCN(C)CC3)cc2c1C	-2	1	-5	-1	-19	x	x
Cc1cc(C(=O)Nc2c(F)cc(F)cc2Br)n(-c2ccccc2)n1	5	1	-1	0	-7	x	x
O=C(O)CN1C(=O)/C(=C/c2ccccc2Br)Oc2ccccc21	3	12	2	0	-7	x	x
CCCn1c(N)c(C(c2ccc(OC)cc2)N2CCN(c3ccccc3)CC2)c(=O)[nH]c1=O (stereo unspecified)	7	3	-10	43*	-9	-8%	7%
Cc1c(Br)cccc1NC(=O)C1(C)CCN1Cc1ccccc1OC(F)F (stereo unspecified)	-7	x	x	x	1	x	x
c1ccc(N2CCN(C3CCSC3)CC2)cc1 (stereo unspecified)	4	18	-35	41*	-18	-9%	10%
O=C(Cn1cncn1)N/N=C/c1cc([N+](=O)[O-])ccc1O	-10	52*	-10	0	-24	3%	-15%
Cn1c(N)c(C(=O)CSc2nnc(-c3cccs3)n2C2CC2)c(=O)[nH]c1=O	u	19	-21	77*	15	21%	21%
COc1ccccc1OCC(=O)NCCS(=O)(=O)N1CCN(c2ccccc2)CC1	u	62*	-14	44*	15	u	u
COc1ccc([C@@H](NC(=O)OC(C)(C)C)C(=O)OC(C)(C)C)cc1	-4	11	6	0	-8	x	x
CSc1ccccc1NC(=O)C1C2CCC(C2)C1C(=O)O (stereo unspecified)	-4	-3	-3	27	-5	-11%	-4%
COc1ccccc1Oc1ccc(S(=O)(=O)N2CCOCC2)cc1S(=O)(=O)N1CCOCC1	-4	1	-14	44*	-4	1%	-1%
C/C(=C\c1ccccc1)CN1CCN(c2ccccc2F)CC1	11	67*	-29	18	-10	-14%	9%
COc1ccc(OC)c(C2C(C(=O)N3CCCCC3)=C(C)Nc3nc4ccccc4n32)c1 (stereo unspecified)	x	x	17	0	x	x	x
O=C(Nc1nc2ccc(F)cc2s1)C1CCN(S(=O)(=O)c2cc([N+](=O)[O-])ccc2Cl)CC1	11	15	-2	1	u	x	x
CN(C)S(=O)(=O)c1ccc(N2CCCC2)c(C(=O)NNC(=O)COc2cccc(F)c2)c1	-1	24	2	0	-4	-7%	0%
CCOc1ccc(NC(=O)CCN2CCN(c3ccccc3F)CC2)cc1	u	77*	-20	79*	14	u	u
Cc1cccc(N2CCN(C(=O)CCNS(=O)(=O)c3ccc4c(c3)oc(=O)n4C)CC2)c1C	4	-7	-17	45*	5	11%	25%
Cc1cccc(C(=O)NCCCNC(=O)c2cccc(C)c2)c1	-3	7	-6	0	-13	x	x
COc1cccc(C(=O)NCC(c2ccco2)N2CCOCC2)c1 (stereo unspecified)	-6	7	8	0	-23	x	x
Cc1ccc(C)c(Nc2nc3c(S(=O)(=O)c4ccc(Br)cc4)nnn3c3ccsc23)c1	x	x	x	0	x	x	x
SMILES	D2 ag-1	D2 antagonist	D2 PAM-1	D2 ag-2	D2 PAM-2	D3 ag	D2 ag-3
COc1ccccc1NC(=O)c1cc(S(=O)(=O)NCCC2=CCCCC2)ccc1F	x	x	-2	1	x	x	x
COc1ccc(S(N)(=O)=O)cc1C(=O)NCCCN1CCN(c2ccccc2OC)CC1	8	77*	-31	60*	-36	-2%	2%
COc1cccc2c1cc1c(=O)n(CC(=O)N3CCCCCC3)nc(C)n12	14	11	-12	43*	8	u	u
COC(=O)C1=CN(CC2CCCO2)C=C(C(=O)OC)C1c1cccc(O)c1 (stereo unspecified)	-4	-14	12	1	-11	x	x
CSc1ncccc1C(=O)Nc1ccc(OC(F)(F)F)cc1	-1	-21	-4	1	-1	x	x
Cc1ccc(C(=O)N2CCN(Cc3ccccc3)CC2)o1	10	-14	-18	50*	-45	0%	3%
COc1ccc(S(=O)(=O)N2CCCCCC2)cc1C(=O)N1CCCCC1	3	-11	-4	0	-4	x	x
CC1CCN(C(=O)CN2CC(C)Sc3ccccc32)CC1 (stereo unspecified)	x	x	2	1	x	x	x
COc1ccc(CN2CCN(Cc3cc4ccccc4o3)CC2CCO)cc1C (stereo unspecified)	u	25	-17	66*	-19	-1%	13%
O=C(NCCN1CCN(c2cccc(Cl)c2)CC1)c1ccc(CSc2nc3ccncc3[nH]2)cc1	9	86*	-14	46*	-13	22µM*	u
C=C(C)CN1C(=O)C(=O)N(CC(=C)C)C1=O	-4	-17	-12	90*	-5	-8%	-3%

From PubChem BioAssay
